Test results: PubChem BioAssay AID1014 (NMMLSC, 2008)
Calls of active or inactive are those of the source. Rule as the data show it: active = inhibition of mean fluorescence above about 33%; inactive = the rest.

Assay: blockers of bacterial quorum-sensing reporter fluorescence – flow cytometry, SAR analogs, SAR follow-up (AID 1014);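 also: Staphylococcus aureus RN6390 with RNAIII-GFP reporter stimulated by AIP; bacteria incubated with compound for 3 hours at 37 °C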
Details: at 20 µM, stronger effect = higher value; inhibition of percent positive cells: measured here: percent reporter-positive cells

Row | Structure (SMILES) | inhibition of mean fluorescence | inhibition of percent positive cells
1 | CCOC(=O)c1c(C)oc2cc(Br)c(O)c(C=O)c12 | -4.5% (inactive) | 2.9%
2 | O=C(NC1CCCC1)C(c1cc2c(cc1[N+](=O)[O-])OCO2)N1CCCC1 (configuration not stated) | -3.7% (inactive) | -0.1%
3 | CC1CCN(C(C(=O)Nc2ccc3c(c2)OCO3)c2ccccc2)CC1 (configuration not stated) | 32.4% (active) | -0.7%
4 | CC1CCCN(CCC(=O)Nc2ccc3c(c2)OCO3)C1 (configuration not stated) | -15.3% (inactive) | -1.5%
5 | O=C(O)c1ccccc1NC(c1ccccc1)c1ccc(Cl)cc1 (configuration not stated) | 59.8% (active) | 0.2%
6 | COc1ccccc1N1CCN(C(CNC(=O)c2ccc(F)cc2)c2cccnc2)CC1 (configuration not stated) | 6.4% (inactive) | -1.7%
7 | O=C(NC1CCCC1)C(c1cc2c(cc1[N+](=O)[O-])OCO2)N1CCOCC1 (configuration not stated) | -11.5% (inactive) | -0.1%
8 | Cc1ccc(S(=O)(=O)c2nnn3c2nc(Nc2cccc(C)c2)c2ccccc23)cc1 | 5.4% (inactive) | 1.5%
9 | CCc1c(C(=O)c2ccc(C)cc2)oc2ccc3c(C)cc(=O)oc3c12 | 10.8% (inactive) | -0.1%
10 | CC(=O)c1ccc(Nc2nc3c(S(=O)(=O)c4ccccc4)nnn3c3ccccc23)cc1 | 11.9% (inactive) | 0.1%
11 | Cc1[nH]nc(Nc2ccccc2C(=O)O)c1[N+](=O)[O-] | 0.1% (inactive) | 0.2%
12 | O=C(NC1CCCC1)C(c1cc2c(cc1[N+](=O)[O-])OCO2)N1CCN(C2CCCCC2)CC1 (configuration not stated) | -24.8% (inactive) | -1.4%
13 | Cc1cccc(Nc2c(F)c(F)c(F)c(F)c2C(=O)O)c1 | -16.8% (inactive) | -0.2%
14 | O=C(NCC(c1cccnc1)N1CCN(c2ccccc2)CC1)c1cccs1 (configuration not stated) | 47.7% (active) | 1.1%
15 | Cc1cc(Nc2ccccc2C(=O)O)n2ncnc2n1 | -29.1% (inactive) | -0.3%
16 | O=C(NCC(c1cccnc1)N1CCN(c2ccccc2F)CC1)c1ccccc1 (configuration not stated) | -24.2% (inactive) | -1.5%
17 | O=C(Nc1ccc2c(c1)OCO2)C1CCCN(C(=O)c2cnn(-c3ccccc3)c2-n2cccc2)C1 (configuration not stated) | -23.9% (inactive) | 0.1%
18 | COc1ccc(C(=O)NCC(c2cccnc2)N2CCN(c3ccc(F)cc3)CC2)cc1 (configuration not stated) | -13.4% (inactive) | -0.3%

Row | Structure (SMILES) | inhibition of mean fluorescence | inhibition of percent positive cells
19 | COc1ccc(Nc2nc3c(S(=O)(=O)c4ccccc4)nnn3c3ccsc23)cc1 | -41.7% (inactive) | 0.3%
20 | COc1ccc(S(=O)(=O)c2nnn3c2nc(Nc2cccc(C)c2)c2ccccc23)cc1 | -7.2% (inactive) | 0.1%
21 | CC1CCN(C(C(=O)Nc2ccc(C(C)C)cc2)c2ccc3c(c2)OCO3)CC1 (configuration not stated) | 35% (active) | -0.9%
22 | N#Cc1c(NC(=O)CCN2C(=O)c3ccccc3C2=O)oc(-c2ccccc2)c1-c1ccccc1 | 19.7% (inactive) | -0.3%
23 | CC(C)c1ccc(NC(=O)C(c2cc3c(cc2[N+](=O)[O-])OCO3)N2CCC(Cc3ccccc3)CC2)cc1 (configuration not stated) | -12% (inactive) | -0.4%
24 | O=C(NCC(c1cccnc1)N1CCc2ccccc21)c1cccc(F)c1 (configuration not stated) | 6.5% (inactive) | -2%
25 | CCOC(=O)c1c(C)oc2cc(Br)c(O)c(Br)c12 | 55.9% (active) | 0.7%
26 | O=C(Nc1ccc2c(c1)OCO2)C(c1ccccc1)N1CCC(Cc2ccccc2)CC1 (configuration not stated) | 63% (active) | 4.2%
27 | COc1cccc(C(=O)NCC(c2cccnc2)N2CCN(c3ccccc3OC)CC2)c1 (configuration not stated) | 10.5% (inactive) | -0.3%
28 | COc1cc(C(=O)NCC(c2cccnc2)N2CCN(c3ccccc3F)CC2)cc(OC)c1OC (configuration not stated) | -57.3% (inactive) | -1.5%
29 | O=C(O)c1ccccc1Nc1ccccc1C(=O)O | 5.8% (inactive) | -0.5%
30 | Cc1cccc(Nc2nc3c(S(=O)(=O)c4ccccc4)nnn3c3ccccc23)c1 | 3.1% (inactive) | 0.2%
31 | O=C(NCC(c1cccnc1)N1CCN(c2ccccc2F)CC1)c1ccc(F)cc1 (configuration not stated) | 11.5% (inactive) | -1.8%
32 | O=C(NCC(c1cccnc1)N1CCc2ccccc2C1)c1ccc(F)c(F)c1 (configuration not stated) | -6.4% (inactive) | -0.1%
33 | Cc1oc2ccc(O)cc2c1C(=O)OC(C)C | -11.3% (inactive) | 0.1%
34 | COc1ccc(NC(=O)C(c2cc3c(cc2[N+](=O)[O-])OCO3)N2CCCC(C)C2)cc1 (configuration not stated) | 29.6% (inactive) | -0.9%
35 | O=C(Nc1ccc2c(c1)OCO2)C1CCN(Cc2cnn(-c3ccccc3)c2-n2cccc2)CC1 | -33.1% (inactive) | -0.6%
36 | CC1CC(C)CN(C(C(=O)Nc2ccc(C(C)C)cc2)c2cc3c(cc2[N+](=O)[O-])OCO3)C1 (configuration not stated) | -12.5% (inactive) | -0.1%
